Laboratory results published in the supplement of paper PMC8975748.
Structures can show the parent of a compound that is named as a salt. ± gives the standard deviation of the averaged measurements.

What was measured:
[1] = tested on: Saccharomyces cerevisiae BY4741 SeMeCo community; assay: mean cell size (pixel area) (pixels); higher = larger cells; details: 10 µM; 24 h; SM minimal medium
Outline: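 The test system was a fluorescent Saccharomyces cerevisiae BY4741 community with four plasmids, each restoring one auxotrophy and carrying a fluorescent marker. Cells were grown for 24 h in SM medium with drug at a final 10 µM in 384-well plates, then fixed with paraformaldehyde and imaged by automated confocal microscopy for Harmony analysis of mean cell pixel area per well. Values represent the average of 3 replicates. Same SeMeCo high-content imaging drug screen: Selleck FDA-approved drugs at 10 µM, 24 h in SM medium, 384-well plates, 3 replicates.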

[2] = tested on: Saccharomyces cerevisiae BY4741 SeMeCo community; assay: z-score of prototroph abundance vs DMSO median; higher = larger share of this subpopulation than in DMSO controls; details: 10 µM; 24 h; SM minimal medium; subpopulation (auxotrophy): Prototroph
Outline: (§1)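 A community of Saccharomyces cerevisiae BY4741 was built from four plasmids that each restored one auxotrophy and encoded a distinct fluorescent protein. Pre-grown overnight to OD600 1.0 and diluted to 0.3, it was dispensed at 70 µl into 384-well plates acoustically predosed with library drugs for a final 10 µM, and grown 24 h in minimal SM medium. Cells were then paraformaldehyde-fixed and imaged by automated confocal microscopy. Thresholds and autofluorescence correction came from single-auxotroph fluorescent strains, and each subpopulation's abundance was scored as a z-score relative to the vehicle-well median.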

[3] = tested on: Saccharomyces cerevisiae BY4741 SeMeCo community; assay: z-score of subpopulation abundance vs DMSO median, subpopulation auxotrophic for M; higher = larger share of this subpopulation than in DMSO controls; details: 10 µM; 24 h; SM minimal medium; subpopulation (auxotrophy): M
Outline: as §1

[4] = tested on: Saccharomyces cerevisiae BY4741 SeMeCo community; assay: z-score of subpopulation abundance vs DMSO median, subpopulation auxotrophic for L; higher = larger share of this subpopulation than in DMSO controls; details: 10 µM; 24 h; SM minimal medium; subpopulation (auxotrophy): L
Outline: as §1

[5] = tested on: Saccharomyces cerevisiae BY4741 SeMeCo community; assay: z-score of subpopulation abundance vs DMSO median, subpopulation auxotrophic for U; higher = larger share of this subpopulation than in DMSO controls; details: 10 µM; 24 h; SM minimal medium; subpopulation (auxotrophy): U
Outline: as §1

[6] = tested on: Saccharomyces cerevisiae BY4741 SeMeCo community; assay: z-score of subpopulation abundance vs DMSO median, subpopulation auxotrophic for H; higher = larger share of this subpopulation than in DMSO controls; details: 10 µM; 24 h; SM minimal medium; subpopulation (auxotrophy): H
Outline: as §1

[7] = tested on: Saccharomyces cerevisiae BY4741 SeMeCo community; assay: z-score of subpopulation abundance vs DMSO median, subpopulation auxotrophic for LU; higher = larger share of this subpopulation than in DMSO controls; details: 10 µM; 24 h; SM minimal medium; subpopulation (auxotrophy): LU
Outline: as §1

[8] = tested on: Saccharomyces cerevisiae BY4741 SeMeCo community; assay: z-score of subpopulation abundance vs DMSO median, subpopulation auxotrophic for LM; higher = larger share of this subpopulation than in DMSO controls; details: 10 µM; 24 h; SM minimal medium; subpopulation (auxotrophy): LM
Outline: as §1

[9] = tested on: Saccharomyces cerevisiae BY4741 SeMeCo community; assay: z-score of subpopulation abundance vs DMSO median, subpopulation auxotrophic for HM; higher = larger share of this subpopulation than in DMSO controls; details: 10 µM; 24 h; SM minimal medium; subpopulation (auxotrophy): HM
Outline: as §1

[10] = tested on: Saccharomyces cerevisiae BY4741 SeMeCo community; assay: z-score of subpopulation abundance vs DMSO median, subpopulation auxotrophic for HU; higher = larger share of this subpopulation than in DMSO controls; details: 10 µM; 24 h; SM minimal medium; subpopulation (auxotrophy): HU
Outline: as §1

[11] = tested on: Saccharomyces cerevisiae BY4741 SeMeCo community; assay: z-score of subpopulation abundance vs DMSO median, subpopulation auxotrophic for UM; higher = larger share of this subpopulation than in DMSO controls; details: 10 µM; 24 h; SM minimal medium; subpopulation (auxotrophy): UM
Outline: as §1

[12] = tested on: Saccharomyces cerevisiae BY4741 SeMeCo community; assay: z-score of subpopulation abundance vs DMSO median, subpopulation auxotrophic for HL; higher = larger share of this subpopulation than in DMSO controls; details: 10 µM; 24 h; SM minimal medium; subpopulation (auxotrophy): HL
Outline: as §1

[13] = tested on: Saccharomyces cerevisiae BY4741 SeMeCo community; assay: z-score of subpopulation abundance vs DMSO median, subpopulation auxotrophic for HLM; higher = larger share of this subpopulation than in DMSO controls; details: 10 µM; 24 h; SM minimal medium; subpopulation (auxotrophy): HLM
Outline: as §1

[14] = tested on: Saccharomyces cerevisiae BY4741 SeMeCo community; assay: z-score of subpopulation abundance vs DMSO median, subpopulation auxotrophic for HUM; higher = larger share of this subpopulation than in DMSO controls; details: 10 µM; 24 h; SM minimal medium; subpopulation (auxotrophy): HUM
Outline: as §1

[15] = tested on: Saccharomyces cerevisiae BY4741 SeMeCo community; assay: z-score of subpopulation abundance vs DMSO median, subpopulation auxotrophic for LUM; higher = larger share of this subpopulation than in DMSO controls; details: 10 µM; 24 h; SM minimal medium; subpopulation (auxotrophy): LUM
Outline: as §1

[16] = tested on: Saccharomyces cerevisiae BY4741 SeMeCo community; assay: z-score of subpopulation abundance vs DMSO median, subpopulation auxotrophic for HLUM; higher = larger share of this subpopulation than in DMSO controls; details: 10 µM; 24 h; SM minimal medium; subpopulation (auxotrophy): HLUM
Outline: as §1

[17] = tested on: Saccharomyces cerevisiae BY4741 SeMeCo community; assay: z-score of subpopulation abundance vs DMSO median, subpopulation auxotrophic for HLU; higher = larger share of this subpopulation than in DMSO controls; details: 10 µM; 24 h; SM minimal medium; subpopulation (auxotrophy): HLU
Outline: as §1

CCN(CC)CCOc1ccc(C(=C(Cl)c2ccccc2)c2ccccc2)cc1 [Clomifene citrate]
mean cell size [1]: 12.1 ± 0.14 | z-score of prototroph abundance [2]: -1.75 | z-score of subpopulation abundance [3]: 0.99 | z-score of subpopulation abundance [4]: 0.3 | z-score of subpopulation abundance [5]: 0.29 | z-score of subpopulation abundance [6]: 0.53 | z-score of subpopulation abundance [7]: 1.04 | z-score of subpopulation abundance [8]: 1.33 | z-score of subpopulation abundance [9]: 1.75 | z-score of subpopulation abundance [10]: 1.86 | z-score of subpopulation abundance [11]: 0.9 | z-score of subpopulation abundance [12]: 1.64 | z-score of subpopulation abundance [13]: 1.37 | z-score of subpopulation abundance [14]: 1.42 | z-score of subpopulation abundance [15]: 1.75 | z-score of subpopulation abundance [16]: 0.41

CCN(Cc1ccncc1)C(=O)C(CO)c1ccccc1 (stereo unspecified) [Tropicamide]
mean cell size [1]: 12.48 ± 0.099 | z-score of prototroph abundance [2]: -0.08 | z-score of subpopulation abundance [5]: 0.43 | z-score of subpopulation abundance [6]: -0.6 | z-score of subpopulation abundance [7]: 0.14 | z-score of subpopulation abundance [8]: 0.83 | z-score of subpopulation abundance [10]: 0.5 | z-score of subpopulation abundance [11]: 0.23 | z-score of subpopulation abundance [12]: 0.16 | z-score of subpopulation abundance [17]: 0.42 | z-score of subpopulation abundance [13]: -0.45 | z-score of subpopulation abundance [15]: 0 | z-score of subpopulation abundance [16]: 0.01

CN(C)CCC=C1c2ccccc2C(C)(C)c2ccccc21 [Melitracen hydrochloride]
mean cell size [1]: 12 ± 0.24 | z-score of prototroph abundance [2]: 1 | z-score of subpopulation abundance [3]: -0.28 | z-score of subpopulation abundance [4]: -0.61 | z-score of subpopulation abundance [5]: -0.05 | z-score of subpopulation abundance [6]: -1.7 | z-score of subpopulation abundance [7]: -0.8 | z-score of subpopulation abundance [8]: -0.58 | z-score of subpopulation abundance [9]: -0.45 | z-score of subpopulation abundance [10]: -0.73 | z-score of subpopulation abundance [11]: -0.21 | z-score of subpopulation abundance [12]: -1.23 | z-score of subpopulation abundance [13]: -1.11 | z-score of subpopulation abundance [14]: -0.78 | z-score of subpopulation abundance [15]: -0.83 | z-score of subpopulation abundance [16]: -0.56

Cn1c(=O)c2[nH]cnc2n(C)c1=O [Aminophylline]
mean cell size [1]: 12.5 ± 0.19 | z-score of prototroph abundance [2]: -0.44 | z-score of subpopulation abundance [4]: 0.83 | z-score of subpopulation abundance [5]: 0.26 | z-score of subpopulation abundance [6]: -0.41 | z-score of subpopulation abundance [8]: 0.92 | z-score of subpopulation abundance [10]: -0.5 | z-score of subpopulation abundance [11]: 0.33 | z-score of subpopulation abundance [12]: 0.54 | z-score of subpopulation abundance [17]: -0.5 | z-score of subpopulation abundance [13]: -0.27 | z-score of subpopulation abundance [14]: 0.11 | z-score of subpopulation abundance [15]: 0.29 | z-score of subpopulation abundance [16]: -0.29

CS(=O)(=O)Nc1ccc([N+](=O)[O-])cc1Oc1ccccc1 [Nimesulide]
mean cell size [1]: 12.5 ± 0.22 | z-score of prototroph abundance [2]: 0.12 | z-score of subpopulation abundance [6]: -0.25 | z-score of subpopulation abundance [10]: -0.2 | z-score of subpopulation abundance [11]: -0.24 | z-score of subpopulation abundance [12]: 0.8 | z-score of subpopulation abundance [17]: 0.61 | z-score of subpopulation abundance [13]: -0.08 | z-score of subpopulation abundance [14]: 0.28 | z-score of subpopulation abundance [15]: 0.62 | z-score of subpopulation abundance [16]: 0.87

CC1(C)S[C@@H]2[C@H](NC(=O)[C@H](NC(=O)N3CCNC3=O)c3ccccc3)C(=O)N2[C@H]1C(=O)O [Azlocillin sodium salt]
mean cell size [1]: 12.4 ± 0.27 | z-score of prototroph abundance [2]: 0.68 | z-score of subpopulation abundance [3]: -0.54 | z-score of subpopulation abundance [4]: 1.83 | z-score of subpopulation abundance [5]: -1.51 | z-score of subpopulation abundance [6]: -0.59 | z-score of subpopulation abundance [7]: -0.34 | z-score of subpopulation abundance [8]: 1.34 | z-score of subpopulation abundance [9]: -0.15 | z-score of subpopulation abundance [10]: -1.18 | z-score of subpopulation abundance [12]: 0.33 | z-score of subpopulation abundance [13]: -0.3 | z-score of subpopulation abundance [14]: -1.31 | z-score of subpopulation abundance [15]: 0.86 | z-score of subpopulation abundance [16]: 0.63

CC(=O)[C@@]1(O)CC[C@H]2[C@@H]3C[C@H](C)C4=CC(=O)CC[C@]4(C)[C@H]3CC[C@@]21C [Medroxyprogesterone]
z-score of prototroph abundance [2]: -0.12 | z-score of subpopulation abundance [4]: 0.51 | z-score of subpopulation abundance [5]: 0.2 | z-score of subpopulation abundance [6]: -0.26 | z-score of subpopulation abundance [9]: -0.02 | z-score of subpopulation abundance [10]: 0.01 | z-score of subpopulation abundance [11]: -0.35 | z-score of subpopulation abundance [17]: 1.06 | z-score of subpopulation abundance [13]: 0.49 | z-score of subpopulation abundance [14]: -0.08 | z-score of subpopulation abundance [16]: 0.34

Cc1nnc(NS(=O)(=O)c2ccc(N)cc2)s1 [Sulfamethizole]
mean cell size [1]: 12.3 ± 0.23 | z-score of prototroph abundance [2]: 0.97 | z-score of subpopulation abundance [3]: -0.46 | z-score of subpopulation abundance [4]: 0.65 | z-score of subpopulation abundance [5]: -0.15 | z-score of subpopulation abundance [6]: -1.02 | z-score of subpopulation abundance [7]: -0.31 | z-score of subpopulation abundance [8]: -0.01 | z-score of subpopulation abundance [9]: -1.19 | z-score of subpopulation abundance [10]: -0.26 | z-score of subpopulation abundance [12]: -0.84 | z-score of subpopulation abundance [13]: -0.87 | z-score of subpopulation abundance [14]: -0.98 | z-score of subpopulation abundance [15]: -0.52 | z-score of subpopulation abundance [16]: -0.49
